Test results from the supplement of paper PMC10941209.

system: HFF; assay: cell viability relative to DMSO control; higher = less cytotoxic; details: 1 µM; 72 h
Procedure: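 Single-dose cytotoxicity screen of the MMV Pandemic Response Box at 1 uM on human foreskin fibroblasts (HFF), 72 h at 37 C. Viability measured by MTT (OD 550 nm) and normalised to the DMSO control (% survival).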

Row | SMILES | cell viability
1 | COC1CC2CCC(C)C(O)(O2)C(=O)C(=O)N2CCCCC2C(=O)OC(C(C)CC2CCC(OCCO)C(OC)C2)CC(=O)C(C)/C=C(\C)C(O)C(OC)C(=O)C(C)CC(C)/C=C/C=C/C=C/1C (stereo not given) | 60.8%
2 | O=C(O)C[C@H]1CC[C@H](c2ccc(-c3ccc(Nc4ccc(C(F)(F)F)nc4)cn3)cc2)CC1 | 67.6%
3 | Cc1nc2ccc(Cl)cc2c(-c2ccccc2)c1CC(=O)O | 77%
4 | O=C(NC(=O)N1CCCc2ccccc21)c1cccc(Cl)c1 | 75.5%
5 | CS(=O)(=O)c1ccc(Oc2ccc(Cl)cc2)cc1 | 69.7%
6 | CCC[C@H](NC(=O)[C@@H]1[C@H]2CCC[C@H]2CN1C(=O)[C@@H](NC(=O)[C@@H](NC(=O)c1cnccn1)C1CCCCC1)C(C)(C)C)C(=O)C(=O)NC1CC1 | 61.8%
7 | CCCCCCCc1[nH]c2ccccc2c(=O)c1O | 62%
8 | C[C@H]1CC[C@@]2(O)C(C)(C)[C@@H]3CC[C@@]2(C)[C@H]1C3 | 65.2%
9 | O=C(NN1C(=O)[C@@H]2[C@@H]3C=C[C@@H]([C@H]4C[C@@H]34)[C@@H]2C1=O)c1ccc(C(F)(F)F)cc1 | 71.8%
10 | CC(C)(C)NC(=O)[C@@H]1C[C@@H]2CCCC[C@@H]2CN1C[C@@H](O)[C@H](Cc1ccccc1)NC(=O)[C@H](CC(N)=O)NC(=O)c1ccc2ccccc2n1 | 78.9%
11 | CC(C)c1cc2c(cc1S(=O)(=O)O)[C@@]1(C)CCC[C@@](C)(C(=O)O)[C@@H]1CC2 | 64.8%
12 | NC(=O)c1cnccn1 | 68.1%
13 | CC(C)CCN1C(=O)C(C2=NS(=O)(=O)c3cc(NS(C)(=O)=O)ccc3N2)=C(O)[C@@H]2[C@H]3CC[C@H](C3)[C@@H]21 | 67.8%
14 | CC(=O)O[C@H]1C[C@@]2(C)[C@@H](C[C@@H](O)[C@H]3[C@@]4(C)CC[C@@H](O)[C@@H](C)[C@@H]4CC[C@@]32C)/C1=C(\CCC=C(C)C)C(=O)O | 63.5%
15 | CC(C)Oc1ccc(-n2cnc3cc(/C=C\c4ccc(C(C)(C)O)cc4)ccc32)cc1 | 64.2%
16 | Cc1c(OCC(F)(F)F)ccnc1C[S+]([O-])c1nc2ccccc2[nH]1 (stereo not given) | 66.4%
17 | O=C(CP(=O)(O)O)NCCc1cccc(Oc2ccccc2)c1 | 65.7%
18 | Fc1ccc2c(/C=C/c3nnn[nH]3)c[nH]c2c1 | 71.2%
19 | O=C(Nc1ccccc1)N(Cc1cc(Br)ccc1O)c1ccc(F)cc1 | 67.1%
20 | CCC(C)NCC(O)Cn1c2ccc(Cl)cc2c2cc(Cl)ccc21 (stereo not given) | 68.3%

Row | SMILES | cell viability
21 | COc1cccc(N2CCN(C3=Nc4c(F)cccc4[C@H](CC(=O)O)N3c3cc(C(F)(F)F)ccc3OC)CC2)c1 | 55.7%
22 | Cc1onc(-c2ccccc2Cl)c1C(=O)N[C@@H]1C(=O)N2[C@@H]1SC(C)(C)[C@@H]2C(=O)O | 69%
23 | NC(=O)c1c(N)sc2c1CCCCC2 | 74.1%
24 | O=C(NC1CCCc2c1[nH]c1ccc(Cl)cc21)c1ccccn1 (stereo not given) | 67.4%
25 | CN1CCN(Cc2ccc(-c3cnc4[nH]cc(-c5ccc6[nH]ccc6c5)c4c3)cc2)CC1 | 75.3%
26 | CC(C)(C)c1ccc(Oc2ccc(N)cc2)cc1 | 68.3%
27 | CC(C)n1cnc2c(NCc3ccccc3)nc(NCc3ccccc3)nc21 | 65.3%
28 | Cc1ccccc1NC(=O)Nc1cccc([N+](=O)[O-])c1 | 71.1%
29 | CN(O)C(=O)c1cc2c(CN3CCC[C@H]3C(N)=O)cn(Cc3ccc(F)cc3)c2cn1 | 64.1%
30 | O=C(O)c1ccc(-n2nc(-c3ccccc3O)nc2-c2ccccc2O)cc1 | 76.7%
31 | CN1CCN(c2ccc3[nH]c(-c4ccc5[nH]c(-c6ccc(O)cc6)nc5c4)nc3c2)CC1 | 68.8%
32 | CCOC(=O)N[C@@H]1CC[C@@H]2[C@@H](C1)C[C@H]1C(=O)O[C@H](C)[C@H]1[C@H]2/C=C/c1ccc(-c2cccc(F)c2)cn1 | 55.3%
33 | NC(=O)c1ccccc1NC(=O)c1ccc(C(=O)Nc2ccccc2C(N)=O)cc1 | 63.5%
34 | Nc1cnn(C2OC(CO)C(O)C2O)c(=O)n1 (stereo not given) | 63.5%
35 | CC1(C)C[C@H]1C(=O)N/C(=C\CCCCSC[C@@H](N)C(=O)O)C(=O)O | 71.5%
36 | O=C(Nc1ccc(-c2ccccc2)cc1)C1=C(O)C(Cc2ccccc2)OC1=O (stereo not given) | 69.3%
37 | COC(=O)Nc1nc2cc(Sc3ccccc3)ccc2[nH]1 | 71.9%
38 | CN(Cc1ccc(C(C)(C)C)cc1)Cc1cccc2ccccc12 | 62.8%
39 | Oc1ccc2[nH]c(-c3ccccc3)nc2c1 | 69.2%
40 | Oc1cccc(C(Nc2nccs2)c2ccc3cccnc3c2O)c1 (stereo not given) | 72%
